Experimental data from the supplement of paper PMC7411054.

test system: WPMY1-CANX-COX4; assay: phenotypically active (imaging signature differs from DMSO and reproducible) at any of 0.3-9 uM (binary (1 = active, 0 = inactive)); higher = active; conditions: treatment time: 24 h
Summary of the method: (§1)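 Four wells per concentration (0.3, 1, 3 or 9 µM) were treated for 24 h in each of fifteen gene-edited reporter lines from A549, HepG2 and WPMY1 cells, then imaged live. After normalising live-cell features to solvent control wells, deviation was defined as ≥3 of 4 wells lying past the 95th percentile of control Euclidean distances. Reproducibility was defined as a median replicate Pearson correlation above the 95th percentile of non-replicates. Both had to hold for phenotypic activity.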

Phenotypically active, inactive:
CCN1CCN(c2cc(-c3ccc(F)cc3)c3c(n2)CCCCCC3)CC1 [blonanserin] 0
CCCCC1C(=O)N(c2ccccc2)N(c2ccc(O)cc2)C1=O (centres undefined) [oxyphenbutazone] 0
Cc1ccccc1N1C(=O)c2cc(S(N)(=O)=O)c(Cl)cc2NC1C (centres undefined) [metolazone] 0

Phenotypically active, active:
COc1cc2c(NC3CCN(C(C)C)CC3)nc(C3CCCCC3)nc2cc1OCCCN1CCCC1 1
COc1cc2ncn(-c3cc(OCc4ccccc4C(F)(F)F)c(C(N)=O)s3)c2cc1OC 1
Cc1nc(NC(=O)N2CCC[C@H]2C(N)=O)sc1-c1csc(C(C)(C)C)n1 1

test system: WPMY1-GM130-SQSTM1; assay: as above; conditions: treatment time: 24 h
Summary of the method: as §1

Phenotypically active, active:
CC[C@H](C)[C@H](NC(=O)OCc1ccccc1)C(=O)N[C@@H](CCC(=O)OC(C)(C)C)C(=O)N[C@@H](C)C(=O)N[C@H](C=O)CC(C)C 1
CN1CCN(C2=Nc3cc(Cl)ccc3Nc3ccccc32)CC1 [clozapine] 1
Cc1cc(C(C)(C)C)c(O)c(C)c1CC1=NCCN1 [oxymetazoline] 1

Phenotypically active, inactive:
OCc1ccccc1O[C@@H]1O[C@H](CO)[C@@H](O)[C@H](O)[C@H]1O [Salicin] 0
O=C(c1ccc(C(=O)N2CCC(N3CCCC3)CC2)c(Nc2ccccc2)c1)N1CCC(N2CCCC2)CC1 0
O=c1[nH]cc(F)c(=O)[nH]1 [5-Fluorouracil] 0
CC1(C)NC(=O)N(c2ccc([N+](=O)[O-])c(C(F)(F)F)c2)C1=O [nilutamide] 0
CCN1CCN(C(c2cccnc2)c2cc(Cl)c3cccnc3c2O)CC1 (centres undefined) 0
